Kd data for 18 compounds are collected here from paper PMC5540273 (PLoS ONE, 2017).

By Kd is commonly meant the constant that tells how readily two partners part at equilibrium. A lower Kd goes with higher affinity.
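Also: kd values determined as follow-up on hits from a single-replicate KINOMEscan panel screen.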

For the first test, the system named is ADCK4.
The compound `Cl.Oc1ccc(-c2nc(-c3ccccc3)[nH]c2-c2ccncc2)cc1` [SB-428218] yielded an equilibrium dissociation constant (Kd) of over 10000 nM.

Consider `CCn1c(-c2cccnc2O)nc2cnccc21` [SB-736715], for which the Kd is over 10000 nM.

Compound `Cc1cc(NCC(c2ccccc2)c2ccccc2)nc(NCc2ccc(C(F)(F)F)cc2)n1` [GW497681] returned a Kd of 2300 nM.

The next test deals with AURKA.
Consider `Fc1cc(Cl)ccc1Nc1ccnc2cc(-c3ccc(CN4CCCCC4)o3)ccc12` [GW560116], for which the Kd was over 10000 nM.

For the compound `C[C@@H]1CCCCN1c1cc(-c2ccc3c(N)n[nH]c3c2)nc(N)n1` [GSK2258759], the Kd is over 10000 nM.

With `Clc1cc(Cl)cc(Nc2ccnc(Nc3cc(Cl)cc(Cl)c3)n2)c1` [GSK175726], the equilibrium dissociation constant (Kd) was over 10000 nM.

In turn, `COc1cc(Nc2nccc(N3CCC(NC(=O)Nc4cc(C)ccc4C)C3)n2)cc(OC)c1OC` (stereo not shown) [GSK1379762] gave a Kd of 1100 nM. That is a single-digit micromolar value.

For `COc1ccccc1CNC(=O)c1cc(C(=O)c2ccccc2C)c[nH]1` [GSK364507], the Kd was over 10000 nM.

The compound `Nc1ncnc2[nH]c(-c3ccccc3)nc12` [AH5015] displayed an equilibrium dissociation constant (Kd) of over 10000 nM.

The compound `COc1cc2ncnc(Nc3ccc4nc(-c5ccccc5)[nH]c4c3)c2cc1OC.Cl` [GW282450] displayed a Kd of 2300 nM. This lies in the single-digit micromolar range.

A further test relates to AURKB.
`COc1ccc(CNC(=O)NC2CCN(c3ccnc(Nc4cc(OC)c(OC)c(OC)c4)n3)C2)cc1` (stereo not shown) [GSK1379748] came in with a Kd of 330 nM.

As for `Cn1ccc2ncnc(Oc3ccc(NC(=O)Nc4ccccc4)cc3)c21`, binding was put at a Kd of 110 nM. This Kd is about 3-fold lower than that of the compound before.

`Cn1ccc2ncnc(Oc3ccc(Nc4nc5ccccc5[nH]4)cc3)c21`: the affinity, expressed as Kd, was 59 nM.

For `Cc1ccc(C(=O)Nc2ccc(Nc3ccnc4cc(-c5ccccn5)ccc34)cc2O)cc1.Cl` [GW440146], the Kd is 290 nM.

Compound `Cn1cncc1-c1ccc2ncnc(Nc3ccc(OCc4ccccc4)cc3)c2c1` [GW320571] came in with a dissociation constant Kd of over 10000 nM.

`O=C(Nc1ccc2c(c1)OCO2)NC1CCN(c2ccnc(Nc3ccc(F)cc3)n2)C1` (stereo not shown) [GSK1379724] came in with a dissociation constant (Kd) of 6900 nM.

`COc1cc(Nc2nccc(N3CCC(NC(=O)Nc4cc(C)ccc4C)C3)n2)cc(OC)c1OC` (stereo not shown) [GSK1379762]: the equilibrium dissociation constant (Kd) was 240 nM.

For the next test, the system named is AURKC.
Compound `COc1cc2ncn(-c3cc(OCC4CCCO4)c(C(N)=O)s3)c2cc1OC` (stereo not shown) [GSK204607] had an equilibrium dissociation constant (Kd) of over 10000 nM.

As to `Cn1ccc2ncnc(Oc3ccc(NC(=O)Nc4ccccc4)cc3)c21`, the equilibrium dissociation constant (Kd) worked out at 110 nM.

`COc1cccc(-c2cc(-c3c[nH]nc3-c3ccccn3)ccn2)c1` [GW680338] showed a Kd of over 10000 nM.

With `Cc1ccc(C(=O)Nc2ccc(Nc3ccnc4cc(-c5ccccn5)ccc34)cc2O)cc1.Cl` [GW440146], the equilibrium dissociation constant (Kd) came out at 500 nM.

Take `COc1cc(Nc2nccc(N3CCC(NC(=O)Nc4cc(C)ccc4C)C3)n2)cc(OC)c1OC` (stereo not shown) [GSK1379762]: the affinity, expressed as Kd, was 200 nM.
